# Source: PubChem BioAssay (National Center for Advancing Translational Sciences (NCATS))
# Most compounds without a hit are left out; they make up all but 2.8% or so of the library.
# PTHR1 ag: activates the human parathyroid hormone receptor PTHR1 | Q03431 | HEK293 GP2 PTHR1 cells, GloSensor cAMP luminescence, 1 h | Potency, µM (titrated, usually from 115 µM), without a hit: top-dose activation, usual class: activators | 410,000 compounds, 0.075% hits | AID 743266; note: potency is the fitted concentration of half-maximal effect; nearly all actives have a fitted effect of over 55% in size
#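 HEK-293-derived GP2 cells expressing PTHR1 and a GloSensor cAMP reporter, 3,000/well, plated overnight, given luciferin plus IBMX (each 0.5 mM as added) for 1 h at 37 °C, then compound for 1 h at 37 °C. Luminescence was read after 15 min at room temperature.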
# D3 antag: D3 dopamine receptor (human) antagonism; max response, negative = inhibition, %; D3R cells, DiscoveRx beta-arrestin luminescence, antagonist mode; hits give low values; 360,000 compounds, 2.5% hits; P35462; in the data active = max response below about -50%; inconclusive = no clear call, values can overlap the other calls; note: % is set by controls: 0 for no effect and ±100 for the full control effect
# Target sequence (P35462 whole entry, looked up): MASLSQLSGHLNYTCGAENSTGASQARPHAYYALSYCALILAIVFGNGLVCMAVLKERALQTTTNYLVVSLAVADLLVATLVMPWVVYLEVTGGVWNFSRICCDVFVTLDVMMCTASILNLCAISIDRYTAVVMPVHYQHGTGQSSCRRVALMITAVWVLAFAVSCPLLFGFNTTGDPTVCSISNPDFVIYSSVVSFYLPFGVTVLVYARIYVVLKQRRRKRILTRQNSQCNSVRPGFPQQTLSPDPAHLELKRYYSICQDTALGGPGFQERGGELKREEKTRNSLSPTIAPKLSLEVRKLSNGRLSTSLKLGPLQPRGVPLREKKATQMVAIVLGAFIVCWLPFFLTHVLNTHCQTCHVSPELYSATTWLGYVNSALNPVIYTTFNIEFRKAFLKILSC
#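 Cells plated overnight at 1500 cells/well, then exposed to library compounds with dopamine controls for 90 minutes at 37 degrees C. DiscoveRx reagent added for 30–60 minutes at room temperature; luminescence read, quantitative HTS format.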
# DRD3 agonist: D3 dopamine receptor (human) agonism; P35462; D3R DiscoveRx beta-arrestin cells, luminescence, 90 min; max activation, %; 410,000 compounds, 0.58% hits; AID 652048; in the data active = max activation above about 30%; note: 0% is about no effect
#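 Agonist mode: compounds and dopamine controls were applied to plated cells for 90 min at 37 degrees C after an overnight attachment at 1500 cells/well. Luminescent read-out followed 30 - 60 minutes at room temperature with DiscoveRx detection reagent.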
# CBFb-RUNX1 inh: blocks binding between human CBF-beta and RUNX1; Q01196+Q13951; AlphaScreen CBFb-His/RUNX1-biotin binding, biochemical; Potency, µM (titrated, usually from 59.8 µM), for inactives: at the highest dose activity, negative = inhibition, actives largely listed as inhibitors; 230,000 tested, under 10 active; note: % of control where 0% means no effect
#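 Inhibition was taken as any reduction in AlphaScreen signal from the CBF-beta–RUNX1 pair (His and biotin tags, 30 nM each), measured after compound (15 min) and bead (90 min) incubations at room temperature.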
# a7 integrin act: activates integrin-mediated alleviation for muscular dystrophy | alpha7betagal myoblasts, beta-gal FDG fluorescence, 48 h | Potency, µM (doses to about 38.3 µM), for inactives: top-dose activation, usual class: activators | 350,000 compounds, 0.064% hits | AID 624291;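 note: potency is the fitted concentration of half-maximal effect; 100% = response of the positive control SU9516; nearly all actives have a fitted effect of over 60% in size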
#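 Alpha7betagal+/- myoblasts (passage 13) were plated 16-24 hr, then exposed to compounds (1:260 dilution of DMSO stock) for 48 hours at 37C. After MPER lysis, β-galactosidase reporter activity was read as FDG fluorescence (ex 480/em 540) after 30 minutes.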
# MBNL1 CUG block: MBNL1-poly(CUG) RNA binding inhibition. Q9NR56. TR-FRET MBNL1-His/biotin-(CUG)12 binding, 665/545 ratio. Potency, µM (highest dose often 57.5 µM), inactives show at the top dose activity change, negative = inhibition, usual class: inhibitors. 280,000 compounds, 0.036% hits; active = well fitted inhibition curve with a large enough effect in the signal ratio, with a control signal flat, not every such curve was filed as active; inconclusive = small, poorly fitted or top-dose-only effect, or effect the other way, or a change in a side signal; inactive = no such curve, though single readings can be large or run the other way; the % refers to the signal ratio; note: potency is the fitted concentration of half-maximal effect; % is set by controls: 0 for no effect and ±100 for the full control effect
# Target sequence (Q9NR56 whole entry, looked up): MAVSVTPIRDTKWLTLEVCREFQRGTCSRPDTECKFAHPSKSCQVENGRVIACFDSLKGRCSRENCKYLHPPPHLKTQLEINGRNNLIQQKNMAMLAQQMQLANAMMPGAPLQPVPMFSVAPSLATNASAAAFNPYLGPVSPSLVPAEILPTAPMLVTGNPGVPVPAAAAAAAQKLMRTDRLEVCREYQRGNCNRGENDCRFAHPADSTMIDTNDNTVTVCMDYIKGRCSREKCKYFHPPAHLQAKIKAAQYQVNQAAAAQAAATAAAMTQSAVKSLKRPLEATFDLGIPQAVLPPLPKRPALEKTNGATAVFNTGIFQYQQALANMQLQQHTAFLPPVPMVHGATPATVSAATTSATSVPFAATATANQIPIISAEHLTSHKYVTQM
#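 Ratiometric TR-FRET (665 over 545 nm, excitation 340 nm) tracks disruption of MBNL1-His/biotin-(CUG)12 complex after 60 min at room temperature, with compounds at 92 nM to 58 uM final.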
# Numbers without * were called inactive; i = inactive; ? = inconclusive; / = not tested or not shown; [ ] = another dose, or the depositor's remark. Unless noted, calls come from the whole dose curve; as a rule, active = well fitted curve in the direction sought with a large enough effect; inconclusive = small, poorly fitted or top-dose-only effect, or another doubt; inactive = no such curve, though single readings can be large; an effect the other way counts as inactive or inconclusive.
SMILES,PTHR1 ag,D3 antag,DRD3 agonist,CBFb-RUNX1 inh,a7 integrin act,MBNL1 CUG block
COc1cc(OC)nc(Nc2nc(C(N)c3ccccc3)cs2)n1 (stereo not drawn),-23.6%,10.5,3.3,/,/,/
OC[C@H]1O[C@@H](n2cnc3c(=S)nc[nH]c32)[C@H](O)[C@@H]1O,/,/,-24.5,/,/,/
Cc1cc(C)n2c(NCc3ccccc3)c(-c3cc4ccccc4o3)nc2n1,-14.4%,-18.4,-3.1,/,/,/
CCOc1ccc(S(=O)(=O)Nc2ccccc2SC)cc1,i,-64.6*,-17.2,6.0%,10.8%[7.66 µM],-9.9%
CCOC(=O)Cc1csc(NC(=O)CN2CCCCC2)n1,i,-54.8*,-8.3,/,16.1%,0.9%
CC(C)(C)c1nn(-c2ccccc2)c2[nH]c(=O)c(CNc3ccc4c(c3)OCCO4)cc12,-20.5%[57.5 µM],-74.7*,-46.4,?,7.0%,6.3%
CC(C)CNC(=S)NC1CC2CCC(C1)N2Cc1ccccc1 (stereo not drawn),i,-74.5*,-27.9,4.1%,2.8%,-7.4%
CCOC(=O)CC(NS(=O)(=O)c1ccc(OC)c(C)c1)c1cccc([N+](=O)[O-])c1 (stereo not drawn),i,2.3,-2.2,10.0%,28.0%,?
CCCCS/C(N)=N/N=C/c1ccccc1O,-36.5%,-50.2*,-3.0,2.6%,-11.5%,2.8%
O=C(Nc1ccc(C(F)(F)F)cc1)c1ccccc1-n1cnnn1,-7.8%,-9.4,0.6,/,5.9%,/
O=S1(=O)CCO[C@H]2Cc3ccccc3[C@H]2N1Cc1cccc(Cl)c1,i,-8.2,6.2,/,25.8%,-3.5%
COc1cnc(SCCC(F)=C(F)F)[nH]c1=O,14.9%,-3.6,0.4,7.3%,?,-17.4%
COC(=O)c1ccsc1NC(=O)CS(=O)(=O)c1ccccc1,-15.2%,-101.8*,-14.7,/,-3.7%,/
CCC(Oc1ccccc1F)C(=O)Nc1c(C(=O)c2ccccc2)oc2ccccc12 (stereo not drawn),i,/,0.3,/,/,/
Cc1ccc(CNC(=O)CN(C(=O)C2(C)CC(=O)N=C3C=CC=CN32)c2cccc(C)c2C)cc1 (stereo not drawn),i,2.2,2.3,/,-3.4%,-2.1%
CCOC(=O)C1=C(C)N=c2s/c(=C\c3ccc(O)c([N+](=O)[O-])c3)c(=O)n2C1c1ccccc1OC (stereo not drawn),-95.0%,-16.7,-9.8,/,20.7%,4.1%
O=C(NCc1ccc(Cl)cc1)c1ccc(NC(=O)N2CC3CCCN3c3ccccc32)cc1 (stereo not drawn),i,/,6.4,/,/,/
Cc1ccc(Sc2nc(-c3ccccc3)nnc2C(F)(F)F)cc1,-11.4%[57.5 µM],-70.3*,-5.2,2.5%,16.1%,?
C=C(C)C(O)/C=C/C=C/c1ccccc1 (stereo not drawn),/,/,/,10.9%[13.1 µM],/,/
CC(=O)N1CCN(C(=O)c2oc3ccccc3c2C)CC1,-3.2%,-10.6,-2.9,/,5.9%,-11.5%
N#CC(c1ccccc1)c1ccc2c(C(F)(F)F)cc(C(F)(F)F)nc2n1 (stereo not drawn),-19.3%[57.5 µM],-80.2*,0.0,-16.3%,-63.2%,?
CN1CCN(C(=O)C2=C[C@@H](c3csc4ccccc34)C[C@@H](OCc3ccc(CO)cc3)O2)CC1,-1.3%,-72.1*,-45.2,2.8%,-5.1%,-2.0%
COc1cccc(NC(=O)C2(C)CCN2C(=O)CCc2ccc(Cl)cc2Cl)c1 (stereo not drawn),-19.3%,-60.4*,-5.0,/,/,/
COc1ccc(N2CCN(C3CCCN(Cc4cccc(C)c4)C3)CC2)cc1 (stereo not drawn),-14.5%,-24.1,-19.4,/,-36.1%,-2.8%
CCOc1ccc(CNCc2c(C(=O)O)c(C)n(Cc3ccc(C)cc3)c2C)cc1,i,/,-9.2,/,/,/
SMILES,PTHR1 ag,D3 antag,DRD3 agonist,CBFb-RUNX1 inh,a7 integrin act,MBNL1 CUG block
O=C(NC1CCN(Cc2ccccc2)CC1)c1ccc(Cn2c(=S)[nH]c3ccc(N4CCOCC4)cc3c2=O)cc1,i,-71.3*,-11.7,-13.8%,-27.4%,5.6%
Cc1ccc2c(c1)C(=O)C(=O)N2c1ccc(Cl)cc1,1.4%,-54.8*,-56.4,/,25.5%,/
O=C(/C=C/[C@H]1O[C@@H](n2cnc3c(NC(=O)c4ccccc4)ncnc32)[C@H](O)[C@@H]1O)NCc1cccs1,-11.3%,-20.7,-6.2,/,/,/
O=C(NCc1cccc(F)c1)C1=Cc2cc(Br)ccc2OC1,i,/,-3.2,/,/,/
COc1ccccc1C(=O)Nc1ccnn1C1CCN(C(=O)c2ccoc2C)CC1,-21.9%,-9.7,1.7,/,?,-6.5%
CC(C)Oc1ccc(C(=O)N/N=C/c2ccc(-c3ccc(S(=O)(=O)Nc4ncccn4)cc3)o2)cc1,-24.6%[57.5 µM],-54.5*,5.1,-10.1%,2.6%,?
O=C(NC(c1ccc2c(c1)OCO2)c1ccccn1)C1CCN(CCOc2ccccc2)CC1 (stereo not drawn),i,-71.6*,7.5,/,/,/
CCOC(=O)c1ccc(NC(=S)NNC(C)(C)C)cc1,6.1%,-58.1*,-13.2,-4.0%,-36.6%,-8.0%
COc1cc2sc3ccc(C#Cc4ccc(N)cc4)cc3c(=O)c2cc1OC,-1.3%,6.4,34.9*,/,-6.5%,/
CN(C)C(CNc1ccc(S(C)(=O)=O)cc1[N+](=O)[O-])c1ccccc1 (stereo not drawn),-2.0%,-64.5*,-20.3,/,-4.6%,?
CNCCC=C1c2ccccc2C=Cc2ccccc21,i,-77.2*,-81.4,-3.8%[21.7 µM],/,/
CCSc1nnc(NC(=O)c2cccnc2Cl)s1,-2.6%[57.5 µM],-22.0,-3.9,3.6%,18.6%,?
CCCCCCCCc1nc(=S)[nH][nH]1,i,-67.4*,-1.9,6.3%,6.2%,-17.6%
O=C(COc1ccccc1)Nc1ccc(-c2ccc(N3CCOCC3)nn2)cc1,-18.1%,-3.6,-4.9,/,6.9%,/
Cc1cc(C)n(-c2nc3ccccc3nc2Nc2cc(Cl)ccc2C)n1,20.2%,/,2.4,/,/,/
Cc1nc2cc(C(F)(F)F)ccc2n1CCNc1nc(-c2ccc(F)cc2)cs1,-3.0%,7.5,0.5,/,16.8%,-0.4%
CCOc1ccc2nc(NC(=O)c3ccccn3)sc2c1,-40.2%,-63.4*,-23.0,-11.5%,-77.4%,-2.5%
COCCn1c(C)cc(O)c(C(c2ccccc2F)N2CCN(c3ccccc3)CC2)c1=O (stereo not drawn),i,/,-13.4,/,/,/
Cc1nc(SCC(=O)N2CCCc3ccccc32)c2oc3ccccc3c2n1,-9.5%[57.5 µM],15.4,34.2*,11.8%,10.2%,17.9%
CCSc1nnc(NC(=O)NCC(F)(F)F)s1,i,-82.6*,-14.2,8.1%,23.4%,-2.1%
CC[N+](C)(C)CC/C=C1/c2ccccc2Sc2ccc(Cl)cc21,-9.5%,-8.1,-9.9,9.9%,15.5%,/
